Tb PGK inh = inhibitors of T. brucei phosphoglycerate kinase; 0.043% of 380,000 active; PGK/GAPDH coupled, Kinase-Glo luminescence, 60 min; P07378; Potency, µM (highest dose often 57.5 µM), without a hit: top-dose activity change, negative = inhibition, hits mostly inhibitors; AID 602233; further: on the % scale 0 is the no-effect control and ±100 the full control effect; nearly all actives have a fitted effect of over 60% in size
Target sequence (P07378 whole entry, looked up): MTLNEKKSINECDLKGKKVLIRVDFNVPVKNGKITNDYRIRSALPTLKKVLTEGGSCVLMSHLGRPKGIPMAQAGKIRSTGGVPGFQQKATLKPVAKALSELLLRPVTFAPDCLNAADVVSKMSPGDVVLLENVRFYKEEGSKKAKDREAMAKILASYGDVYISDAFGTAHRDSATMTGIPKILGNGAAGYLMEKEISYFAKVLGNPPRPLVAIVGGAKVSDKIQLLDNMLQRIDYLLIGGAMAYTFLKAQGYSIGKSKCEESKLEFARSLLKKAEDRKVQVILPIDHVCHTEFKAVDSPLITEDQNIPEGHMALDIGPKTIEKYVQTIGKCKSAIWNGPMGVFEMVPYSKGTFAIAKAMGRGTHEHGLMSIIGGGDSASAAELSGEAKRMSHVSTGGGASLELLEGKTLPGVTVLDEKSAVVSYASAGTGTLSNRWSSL
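Recombinant glycosomal PGK reaction used 1,3-bisphosphoglycerate generated in-well by GAPDH (100nM final) in 100mM TEA pH 7.6, 5mM MgCl2, 0.01% Tween-20. After 60 minutes at room temperature, ATP was read by Kinase-Glo Plus luminescence end-point.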
GLP1R cytotox = cytotoxicity counter-screen for GLP-1 receptor inverse agonists; Potency, µM (highest dose often 38.3 µM), inactives show at the top dose activity change, negative = inhibition, usual class: inhibitors; HEK293 cAMP-luciferase reporter cells, luminescence, 24 h; AID 624418; 0.13% of 410,000 active;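 further: loss of luciferase light is scored as toxicity; on the % scale 0 is the no-effect control and ±100 the full control effect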
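Here, cytotoxicity is scored as loss of luminescence. The MLSMR collection was tested on cells seeded in medium containing 10% Nu serum, with a 24 hr compound exposure preceded by 12 hours of culture.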
Pin1 inhibitor = blocks the human prolyl isomerase Pin1 | Pin1 FP peptide displacement, HiFluor488, 10 min | 0.009% of 390,000 active | AID 504891 | Potency, µM (series often up to 115 µM), for the others: top-dose activity, negative = inhibition, usual class: inhibitors; active means well fitted inhibition curve with a large enough effect in the polarisation, with a control signal flat, not every such curve was filed as active; inconclusive means small, poorly fitted or top-dose-only effect, or effect the other way, or a change in a side signal; inactive means no such curve, though single readings can be large or run the other way; the % refers to the polarisation; further: on the % scale 0 is the no-effect control and ±100 the full control effect
Target sequence (Q13526 whole entry, looked up): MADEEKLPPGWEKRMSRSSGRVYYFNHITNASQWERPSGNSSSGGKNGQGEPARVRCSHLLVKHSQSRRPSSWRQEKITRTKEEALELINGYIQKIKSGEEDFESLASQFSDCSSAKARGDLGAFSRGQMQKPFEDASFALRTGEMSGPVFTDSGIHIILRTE
GLP-1R inv ag = GLP-1 receptor (human) inverse agonism; HEK293 GLP-1R CRE-luciferase, luminescence, 24 h; GLP-1R form is constitutively active; P43220; AID 624417; Potency, µM (doses to about 38.3 µM), for the others: at the highest dose activity change, negative = inhibition, usual class: inhibitors; 1.6% of 410,000 active; further: on the % scale 0 is the no-effect control and ±100 the full control effect; nearly all actives have a fitted effect of over 55% in size
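GLP-1R inverse agonism mode: basal reporter luminescence in engineered HEK293 cells measured after one day of compound exposure at 37 deg C, with a 12 min room-temperature detection step.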
Tb PFK inh = inhibitors of T. brucei phosphofructokinase; T. brucei PFK, ADP-Glo luminescence; Potency, µM (series often up to 57.5 µM), for the others: at the top dose activity, negative = inhibition, usual class: inhibitors; 0.17% of 330,000 active; AID 485367;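 further: 0% = uninhibited 1x PFK enzyme wells and -100% = no-enzyme wells; nearly all actives have a fitted effect of over 60% in size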
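1.25 nM PFK with 0.5 mM F6P and 0.1 mM ATP in 0.1 M TEA pH 8.0, 5 mM MgCl2, incubated 45 min at room temperature; ADP measured by ADP-Glo luminescence; compounds titrated up to 57 uM.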
GLP1R ag = activates the human GLP-1 receptor. Potency, µM (doses to about 45.6 µM), inactives show top-dose activation, actives largely listed as activators. HEK293 GLP-1R CRE-luciferase, luminescence, 4-6 h; cells express a hypersensitive GLP-1R form. AID 624172. 0.007% of 380,000 active; further: % of control where 0% means no effect
An asterisk follows results filed as active; i = inactive; ? = inconclusive; / = not tested or not shown. The list is not random: actives were taken first. Their share in the collection is about 1.8%. Unless noted, the call rests on the fitted dose curve; in most records, active means well fitted curve in the direction sought with a large enough effect; inconclusive means small, poorly fitted or top-dose-only effect, or another doubt; inactive means no such curve, though single readings can be large; an effect the other way counts as inactive or inconclusive. Potency means the concentration at half of the fitted maximal effect.

SMILES | Tb PGK inh | GLP1R cytotox | Pin1 inhibitor | GLP-1R inv ag | Tb PFK inh | GLP1R ag
CC(C)Oc1ccc(CNC(=O)c2ccc3nc(C(C)C)oc3c2)cc1 | i | 4.1% | -1.6% | -5.6% | / | /
Cc1ccc(NC(=S)N(CCC(C)C)C(C)c2ccncc2)c(Cl)c1 (stereo not given) | i | -7.7% | -0.4% | 10µM* | 17.2% | 13.0%
COc1cccc(CN2C(=O)c3ccccc3NC2c2ccc(OC)c(COc3ccc(NC(C)=O)cc3)c2)c1 (stereo not given) | / | / | 5.8% | / | / | /
COc1ccc(CNC(=O)c2ccc(CS(=O)(=O)c3ccccc3OC)o2)cc1 | 8.3% | -2.7% | -1.6% | -0.8% | / | /
Cc1ccc(C(=O)Nc2ccc3ccccc3c2)cc1 | -3.1% | -13.3% | 3.3% | 5.01µM* | -5.2% | -0.2%
CN1CCN(C(CNS(=O)(=O)c2ccc([N+](=O)[O-])cc2)c2ccc(F)cc2)CC1 (stereo not given) | -6.0% | -0.8% | -9.1% | 11.2µM* | -2.0% | -12.2%
COc1ccc(S(=O)(=O)n2nc(-n3c(C)ccc3C)c3c(F)cccc32)cc1OC | -1.8% | 27.8% | 23.8% | 10µM* | 0.0% | -0.5%
CCOc1ccc(N(C)S(=O)(=O)c2ccc(C)c(C(=O)N3CCN(Cc4ccc5c(c4)OCO5)CC3)c2)cc1 | -11.3% | 3.3% | 9.8% | 11.2µM* | 10.6% | 0.3%
CN(C)CCCCCCCCCCC(=O)/C=N/O | / | -5.8% | -13.4% | 10µM* | / | 4.2%
COc1cccc(NC(=S)N2CCCN(Cc3ccc(F)cc3)C2)c1 | -5.6% | -0.2% | -7.5% | ? | 0.5% | 15.7%
Cc1ccc(C(=O)Nc2cccc(C(=O)NCc3ccccc3)c2)cc1 | 0.6% | 1.1% | -1.2% | 12.6µM* | -0.2% | -23.1%
O=C(OCC(=O)N(Cc1ccccc1)Cc1ccccc1)c1ccccc1NCCO | i | 3.8% | 1.9% | 5.62µM* | 3.4% | 18.3%
COC(=O)c1ccc(NC(=S)NC2CC(C)(C)NC(C)(C)C2)cc1 | i | -0.1% | -0.1% | 8.91µM* | ? | -4.9%
O=C(Nc1ccccc1)C1CCN(c2ncc(-c3ccc4c(c3)OCCCO4)s2)CC1 | / | / | -1.7% | / | / | /
COc1ccccc1NC(=O)C1=C(C)Nc2nc(SCC(=O)c3ccc(C)cc3)nn2C1c1ccc(F)cc1 (stereo not given) | i | -3.7% | -0.2% | 9.9% | / | /
O=c1c(N2CCN(c3cccc(C(F)(F)F)c3)CC2)csc2ccccc12 | -2.3% | -20.2% | 3.9% | -18.0% | / | -6.0%
COc1ccc(C)cc1NC(=O)COCc1cc(-c2ccc(F)cc2)on1 | -10.2% | -6.8% | 0.7% | ? | / | /
Cn1ncc2c(Nc3cccc(Cl)c3)nc(Nc3cccc(Cl)c3)nc21 | -3.1% | -29.4% | 1.5% | 11.2µM* | 8.1% | 5.9%
Cc1cc(N2CCN(C)CC2)nc2ccc(NC(=O)Nc3ccccc3Cl)cc12 | -0.2% | -3.3% | -1.3% | -4.2% | / | /
CN(C)S(=O)(=O)N1CCC(Oc2cccc(C(=O)NCCC3=CCCCC3)c2)CC1 | 10.5% | -25.0% | 9.7% | 10µM* | -9.5% | -14.0%
CC(C)OC(=O)c1ccc(NCc2cc(O)ccc2O)cc1 | -8.4% | ? | -6.6% | ? | / | -9.9%
COc1cc(NC(=O)Cn2cc(C(=O)c3ccc(F)cc3)c(=O)c3ccc(C)nc32)cc(OC)c1 | 5.8% | -25.5% | ? | -26.9% | / | /
C[C@@H]1CN([C@@H](C)CO)C(=O)Cc2cc(NC(=O)Nc3ccc(C(F)(F)F)cc3)ccc2O[C@@H]1CN(C)S(=O)(=O)c1ccc(Cl)cc1 | 10.9% | ? | 21.6% | 5.62µM* | 7.4% | -5.2%
CC(C)C(NCC(=O)Nc1ccccc1C(=O)NC1CC1)c1ccccc1 (stereo not given) | -3.6% | -19.5% | -2.0% | 10µM* | -4.6% | 8.7%
O=C1CC[C@H](C(=O)N2CCCCC2)N1 | / | / | / | / | / | -2.7%
SMILES | Tb PGK inh | GLP1R cytotox | Pin1 inhibitor | GLP-1R inv ag | Tb PFK inh | GLP1R ag
COc1cc2c(cc1OC)C(COc1ccccc1OC)N(C(=O)c1ccc(S(=O)(=O)N3CCCC3)cc1)CC2 (stereo not given) | -9.2% | 12.8% | 37.7% | 17.0% | / | 5.0%
CCN(c1ccccc1)S(=O)(=O)c1ccc(NCC2COc3ccccc3O2)nc1 (stereo not given) | -6.9% | -8.7% | 57.9% | 5.01µM* | -1.2% | 4.5%
COc1ccc(CN2C(=O)C(Cc3ccccc3)Nc3ncnc(N4CCN(c5ccccc5)CC4)c32)cc1 (stereo not given) | 1.3% | 4.7% | 41.4% | ? | -8.1% | -0.6%
Fc1ccc(C(c2nnnn2Cc2cccs2)N2CCN(c3ccccc3)CC2)cc1 (stereo not given) | i | 4.1% | 36.5% | 7.94µM* | -0.5% | -7.4%
C#CC(C)(CC)NC(=O)c1cc2c(n(-c3ccc(Cl)cc3)c1=O)CC(C)(C)CC2=O (stereo not given) | 6.6% | -13.8% | 4.1% | -26.9% | / | -6.7%
Cc1cccc(COCC(Cc2ccccc2)N2CCN(C(=O)c3ccc(Cl)c(Cl)c3)CCC2=O)c1 (stereo not given) | -5.0% | ? | -2.7% | ? | -1.6% | 9.5%
Cc1ccc(NS(=O)(=O)c2ccc(NC(=O)CN(c3cc([N+](=O)[O-])ccc3C)S(C)(=O)=O)cc2)c(C)c1 | -5.3% | ? | 4.5% | 2.24µM* | 1.7% | -7.8%
COc1ccccc1NC(=O)N(Cc1ccco1)Cc1cc2c(C)ccc(C)c2[nH]c1=O | -7.4% | 4.9% | -2.4% | -26.5% | 13.3% | -11.5%
NC(=S)NN=C1c2ccccc2-c2ccccc21 | / | 1.41µM* | -2.9% | ? | 1.0% | 17.1%
COc1ccc(OC)c(NC(=O)N2c3ccccc3Sc3ccccc32)c1 | 0.6% | 0.1% | 0.5% | 6.4% | / | /
N=c1c(S(=O)(=O)c2ccccc2)cc2c(=O)n3ccccc3nc2n1C1CCCCC1 | i | -0.3% | -0.9% | 10µM* | / | 22.8%
COc1ccc(-c2cc(-c3cc(C)ccc3O)[nH]n2)cc1 | -4.9% | ? | -4.0% | 10µM* | -5.4% | 14.5%
O=C(O)Cc1ccccc1C(=O)O | 0.1% | 8.6% | -0.7% | 5.4% | 24.7% | -10.2%
CN1CCC(n2[nH]c(-c3ccccc3)c(Cc3ccccc3)c2=O)CC1 | -0.8% | -18.9% | -6.0% | 11.2µM* | / | 6.2%
CC(=O)c1ccc2c(c1)C1C=CCC1C(C(=O)O)N2 (stereo not given) | 14.1µM* | -10.0% | / | -10.7% | 8.49µM* | -0.9%
COc1ccccc1C1c2[nH]c3ccccc3c2C[C@H]2C(=O)N(C3CCN(Cc4ccccc4)CC3)CC(=O)N12 (stereo not given in full) | 13.4% | -7.4% | 31.1% | 5.62µM* | 7.9% | -1.1%
CCOc1ccc(NC(=S)N2CCCN(Cc3cccc(Cl)c3)C2)cc1 | -3.8% | 6.8% | 7.7% | ? | -9.9% | 16.2%
CCc1cccc(C)c1NC(=O)CCn1c(=O)c2cccn2c2ccccc21 | -11.6% | -3.9% | -3.8% | 12.4% | / | /
CC(C)=C1C2CCC1C1C(=O)N(NC(=O)COc3ccc(C(C)(C)C)cc3)C(=O)C21 (stereo not given) | -3.2% | 4.7% | 9.0% | 7.08µM* | 0.5% | -4.6%
CC(=O)c1cccc(N2C(=O)CN(S(C)(=O)=O)CC2(C)C(=O)NC2CCCC2)c1 (stereo not given) | -6.6% | -0.4% | -6.0% | 18.2% | / | /

High-throughput results: PubChem BioAssay, National Center for Advancing Translational Sciences (NCATS)
